High-throughput results as filed in PubChem.
PLCg1 inh – PLC-gamma1 enzyme inhibitors, primary screen, biochemical, fluorescence, purified enzyme | fluorogenic substrate | inhibition, % at 12.2 µM | 0.84% of 370,000 active | 1-phosphatidylinositol 4,5-bisphosphate phosphodiesterase gamma-1 (Homo sapiens), P19174; in the data active = inhibition above about 9.5%
ADAM17 inh – ADAM17 inhibitors, primary screen, biochemical, QFRET; recombinant ADAM17, EDANS/DABCYL FRET peptide cleavage; inhibition, % at 6.95 µM; 0.83% of 370,000 active; AID 720648, 2013;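 active = inhibition above the mean of compounds lying between control limits plus 3 SD, set per campaign, cut at about 8.5% in these data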;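 note: 0% = DMSO-only wells as the low control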
KLK7 zymogen act – proKLK7 zymogen activators, primary screen, biochemical, fluorescence intensity; Kallikrein-7 (Homo sapiens), P49862; purified proKLK7, EDANS-DABCYL substrate fluorescence; 100% is mature enzyme control, 0% vehicle; activation, % at 7 µM; 0.9% of 370,000 active; AID 652039, 2013;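 active = activation above the mean of all tested compounds plus 3 SD, computed per campaign excluding outliers beyond control limits, cut at about 13% in these data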
Target sequence (P49862 whole entry, looked up): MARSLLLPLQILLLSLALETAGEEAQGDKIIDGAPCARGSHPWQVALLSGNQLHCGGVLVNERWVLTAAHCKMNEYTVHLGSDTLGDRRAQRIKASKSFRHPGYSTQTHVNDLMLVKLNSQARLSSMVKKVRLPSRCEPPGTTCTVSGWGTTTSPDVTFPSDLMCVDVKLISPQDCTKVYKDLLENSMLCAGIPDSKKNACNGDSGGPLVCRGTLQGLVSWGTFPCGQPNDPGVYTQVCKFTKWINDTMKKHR
ADAM10 inh – human ADAM10 inhibitors, primary screen, biochemical, QFRET, HTS. Disintegrin and metalloproteinase domain-containing protein 10 (Homo sapiens), O14672. recombinant ADAM10, EDANS/DABCYL FRET peptide cleavage, 3 h. inhibition, % at 7 µM. 0.62% of 370,000 active;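 active = inhibition above a per-campaign cutoff equal to the mean of compounds falling between control-based bounds plus 3 SD, cut at about 20% in these data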;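 note: 0% = DMSO wells while the 100% control is not disclosed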
PLCb3 inh – human PLC-beta3 inhibitors, primary screen, biochemical, fluorescence. 1-phosphatidylinositol 4,5-bisphosphate phosphodiesterase beta-3 (Homo sapiens), Q01970. Purified PLC-beta3, fluorogenic substrate. inhibition, % at 12.2 µM. 0.18% of 370,000 active; in the data active = inhibition above about 11%;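 note: 0% = median of compound wells on plate and 100% = full blocker control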
ADAM10 ctr – ADAM10 inhibitors, counter-screen for ADAM17 exosite inhibitor project, biochemical, FRET, human ADAM10; shares compounds with ADAM17 inh; recombinant ADAM10, EDANS/DABCYL FRET peptide cleavage, 3 h; inhibition, % at 6.95 µM; 47% of 2,900 active;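 active = mean inhibition over the triplicate runs exceeds the activity threshold set in the earlier primary screen, cut at about 20% in these data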;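 note: 0% = DMSO wells and 100% = marimastat wells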
ADAM17 confirm – ADAM17 inhibitors, hit retest, confirmation, biochemical, QFRET peptide cleavage; inhibition, % at 6.95 µM; recombinant ADAM17, EDANS/DABCYL QFRET peptide cleavage; shares compounds with ADAM17 inh; 65% of 2,900 active;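 active = mean inhibition across replicates above the hit cutoff set in the primary screen, cut at about 8.5% in these data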;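 note: 0% = DMSO wells and 100% = marimastat wells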
An asterisk follows results filed as active; . = not tested or not shown. A selection: hits, their analogues and other compounds. The true share with any hit is near 2.9%.

SMILES	PLCg1 inh	ADAM17 inh	KLK7 zymogen act	ADAM10 inh	PLCb3 inh	ADAM10 ctr	ADAM17 confirm
O=C(CSC1CC(=O)N(CCc2ccccc2)C1=O)Nc1ccc(Br)cc1 (stereo not given)	3	9.3*	-1	12	1	10	8
COc1ccc(OC)c(NC(=O)CSc2nc(O)cc(=O)n2CC(C)C)c1	-9	9.3*	0	8	-8	3	4
CC1CCC2(CCC(=O)N2CCCOC(=O)c2ccccc2)CC1 (stereo not given)	3	1	0	5	6	.	.
CCN(CC)CC(O)Cn1c(-c2cccc(Cl)c2)nc2cc(C)c(C)cc21 (stereo not given)	-5	-9	1	-17	-8	.	.
COc1ccc(S(=O)(=O)N2CCCC2)cc1C(=O)N1CCCCC1	-2	-7	-1	-11	-9	.	.
COc1cc(SC)ccc1C(=O)NCCOc1ccc(C)c(C)c1	0	8.8*	0	13	1	19	12*
CCCCC(=O)NC(c1ccccc1OC)c1ccc2cccnc2c1O (stereo not given)	-9	9.0*	0	18	-15	16	7
CCOc1ccc(CNC(=S)N/N=C/c2ccc(OC)c(OC)c2)cc1	1	8.7*	0	10	-2	14	15*
C=CCc1c(C)nc(-c2ccccc2)nc1N/N=C(\C)c1ccc(N)cc1	1	2	0	3	0	.	.
CN(Cc1ccccc1F)C(=O)C1CCC(CNS(=O)(=O)c2cccc3cccnc23)CC1 (stereo not given)	-2	-1	0	-14	-5	.	.
O=C(C1CCCN(S(=O)(=O)c2ccc(Br)s2)C1)N1CCN(Cc2ccccc2)CC1 (stereo not given)	-1	1	1	-2	-2	.	.
Cc1cc(Cl)ccc1OCC(=O)OCC(=O)Nc1ccc(F)c([N+](=O)[O-])c1	1	9.0*	0	17	-5	43*	18*
CC(C)CCNC(=O)c1cc(-c2cccs2)nc2ccccc12	-139	-179	-11	-407	-206	.	.
CCc1cc(C(=O)OC)c(NC(=O)C2CC(=O)NN2Cc2ccccc2)s1 (stereo not given)	3	9.3*	1	5	-6	15	15*
CC1(C(=O)NS(=O)(=O)c2cccs2)CCN1C(=O)c1ccccc1CCc1ccccc1 (stereo not given)	1	2	-1	-3	8	.	.
CCOc1ccc(NC(=O)CN(C)C(=O)CCc2ccccc2Cl)cc1OCC	6	5	1	5	-2	.	.
CCOc1ccc(CCNC(=O)c2ccccn2)cc1OCC	0	-3	.	-2	2	.	.
CC1CCCCN1Cc1c(O)ccc2c(=O)c(-c3nc4ccccc4s3)coc12 (stereo not given)	-52	-7	0	-6	-73	.	.
CNC(=O)N(C1=NCC(C)(C)S1)c1ccc(F)c(Cl)c1	2	9.2*	0	11	8	9	6
Cc1ccc2nc(SCC(=O)Nc3cccc(S(=O)(=O)N(C)C)c3)[nH]c2c1	9	12*	0	19	7	12	11*
O=C(/C=C/c1cccs1)Nc1ccc(N2CCOCC2)c(S(=O)(=O)Nc2ccccc2Cl)c1	-39	11*	-4	20	-45	2	6
COC(=O)[C@H](C(C)C)N1Cc2nnn(Cc3ccc(C)cc3)c2-c2ccccc2S1(=O)=O	-3	6	0	15	2	.	.
COc1c(C(C)(C)C)cc(S(=O)(=O)N2c3ccccc3C[C@H]2C)cc1C(C)(C)C	1	0	.	6	4	.	.
O=C(Nc1ccc2c(c1)OCCO2)C(C1CC1)N1CCN(c2ccc(C(F)(F)F)cn2)CC1 (stereo not given)	-5	8.8*	0	9	-8	17	11*
COC(=O)[C@]12CCCCC=C1N(Cc1ccc3c(c1)OCO3)C(=O)[C@H](CC(=O)N1CCN(C(=O)C3CC3)CC1)C2	0	-2	0	2	0	.	.
SMILES	PLCg1 inh	ADAM17 inh	KLK7 zymogen act	ADAM10 inh	PLCb3 inh	ADAM10 ctr	ADAM17 confirm
Nc1cc(S(=O)(=O)N2CCCCC2)ccc1Oc1ccc(Cl)cc1	1	8.8*	0	20	6	17	11*
COc1cccc(C(=O)NC2CC3CCCC(C2)N3CC(=O)Nc2ccccc2)c1 (stereo not given)	4	1	1	3	8	.	.
CCOc1ccc(NC(=O)CN(C)CC(=O)Nc2cc(Cl)ccc2C#N)cc1OCC	1	9.0*	0	12	-1	1	1
CCCCCCCCSc1n[nH]c(N)n1	3	2	0	6	4	.	.
CCc1ccc(/C=C2\SC(=S)N(CCCC(=O)N(CCO)c3ccccc3)C2=O)cc1	1	4	1	12	0	.	.
Cc1nc(SCc2ccccc2C#N)n[nH]1	-1	0	1	-1	0	.	.
COc1ccc(CNC(=O)C/C(C)=N/NC(=O)Cc2ccc(OC)c(OC)c2)cc1	5	9.9*	0	18	5	-5	2
O=C(COC(=O)/C=C/c1ccccc1[N+](=O)[O-])Nc1ccc(OCc2ccccc2)cc1	3	0	0	4	1	.	.
O=C(c1cc(Cl)cc(Cl)c1)N1CCC(Oc2cccnc2)CC1	0	0	0	-4	0	.	.
CCCCN(C(=O)C1CC(=O)N(c2ccc(C)cc2)C1)c1c(N)n(CCC)c(=O)[nH]c1=O (stereo not given)	4	11*	0	-1	-2	-5	-2
COC(=O)N/N=C/c1cc([N+](=O)[O-])cc(Br)c1O	5	11*	0	18	6	6	4
Cc1cc(C)c(S(=O)(=O)Nc2ccc3c(c2)CCC3)c(C)c1	13*	13*	0	18	4	26*	12*
